# Laboratory results: PubChem BioAssay (NCATS)
# Inconclusive results are not listed. Where a call stands in place of a potency, no number is given. Activity calls are given as the source filed them. Calls follow the shape of the dose curve; as a rule, active = well fitted inhibition curve with a large enough effect; inconclusive = small, poorly fitted or top-dose-only effect; inactive = flat fitted curve, though single readings scatter.
# Experiment: qHTS for differential inhibitors of proliferation of Plasmodium falciparum line Dd2 (AID 1882); also: nearly all actives have a fitted effect of over 65% in size
# Conditions: Potency: Plasmodium falciparum Dd2 proliferation inhibition; series mostly up to 28.7 µM
# Text: NIH Molecular Libraries Probe Production Network [MLPCN]
# NIH National Institute of Allergy and Infectious Diseases [NIAID]
# NIH Chemical Genomics Center [NCGC]
# Assay Provider: Xinzhuan Su, NIAID
# Plasmodium falciparum is a virulent malarial parasite that kills 1-2 million people worldwide each year. Transmitted by mosquitoes, the sporozoite form of the parasite enters the blood stream to infect hepatocytes, where they become merozoites that infect red blood cells (erythrocytes). Within erythrocytes, merozoites begin a […] cycle of growth and division, after which the parasite is released to infect new red blood cells. Gametocytes, which form within erythrocytes as well, circulate in the bloodstream and are ingested by the mosquito, thereby completing the life cycle. To profile malarial isolates for differential chemical responses and to identify inhibitors of malarial growth, an assay that measures P. falciparum growth and replication within erythrocytes was employed. This assay uses a DNA binding fluorescent dye (SYBR Green) to detect parasite DNA following cell lysis. Because mature erythrocytes lack DNA, only Plasmodium-derived DNA is detected. The P. falciparum line Dd2, derived from a malarial isolate from […], was used.
# NCGC Assay Protocol Summary:
# The SYBR Green viability assay was adapted from a method described previously (Plouffe et al., 2008). For screening 3 ul culture medium was dispensed into 1536 well black clear bottom plates (Aurora Biotechnologies) using a Multidrop Combi (Thermo Fisher Scientific Inc.), 23 nL compounds in DMSO were added by a pin tool (Kalypsys), and 5 ul of erythrocytes infected with P. falciparum line Dd2 (0.3% parasitemia, 2.5% hematocrit final concentration) were added. The plates were incubated at 37 C in a humidified incubator in 5% CO2 for 72 h, and 2 ul lysis buffer (20 mM Tris HCl, 10 mM EDTA, […]% saponin, 1.6% triton X, 10X SYBR Green I supplied as 10,000X […] by Invitrogen) was added to each well. The plates were mixed for 25 sec with gentle shaking and incubated overnight at room temperature in the dark. The following morning, fluorescence intensity at 485(14) nm excitation and 535(25) nm emission wavelengths was measured on an EnVision (Perkin Elmer) plate reader. Plate reads were normalized relative to the control inhibitor (0.29 uM artemisinin) and vehicle (DMSO) wells present on each plate and then corrected by an algorithm using vehicle-only control plates at the beginning and end of the compound plate stack.
# Plouffe D, Brinker A, McNamara C, Henson K, Kato N, Kuhen K, Nagle A, Adrian F, Matzen JT, Anderson P, Nam TG, Gray NS, Chatterjee A, Janes J, Yan SF, Trager R, Caldwell JS, Schultz PG, Zhou Y, Winzeler EA. […] Proc Natl Acad Sci U S A. 2008, 105(26), pp 9059-64.
# Potency is read from the fitted curve at half-maximal effect.
row,SMILES,Potency
1,C[C@@H](NCCc1ccc(O)cc1)[C@@H](O)c1ccc(O)cc1,inactive
2,NC(Cc1cccc(-c2ccccc2CP(=O)(O)O)c1)C(=O)O (stereo not given),inactive
3,COc1ccc2c(c1)c(CC(=O)O)c(C)n2C(=O)c1ccccc1,inactive
4,O=c1oc(Cl)c(Cl)c2ccccc12,inactive
5,CNc1ncnc2c1ncn2[C@H]1C[C@H](OP(=O)(O)O)[C@@H](COP(=O)(O)O)O1,inactive
6,O=C(O)C1CCCNC1 (stereo not given),inactive
7,NC(=O)CNCCC(c1ccccc1)c1ccccc1,4.47 µM (active)
8,O=C(O)/C=C/c1ccc(O)c(O)c1,inactive
9,CCN(CC)CCCCCCCCOC(=O)c1cc(OC)c(OC)c(OC)c1,8.91 µM (active)
10,OC[C@H]1NC[C@@H](O)[C@@H]1O,inactive
11,COc1ccc(C(=O)NCc2cccnc2)cc1C(=O)NCc1cccnc1,inactive
12,CC1CCN=C(N)S1 (stereo not given),inactive
13,N[C@H]1CONC1=O,inactive
14,CC[N+](CC)(CC)CC(=O)Nc1c(C)cccc1C,inactive
15,CN1CCN(c2nc3cc(C(F)(F)F)ccc3n3cccc23)CC1,8.91 µM (active)
16,O=c1ccn([C@@H]2O[C@H](COP(=O)(O)OP(=O)(O)O)[C@@H](O)[C@H]2O)c(=O)[nH]1,inactive
17,COC(=O)C(N)Cc1ccc(Cl)cc1 (stereo not given),inactive
18,NC1(C(=O)O)CCc2cc(C(=O)O)ccc21 (stereo not given),inactive
19,CC(N)=NCCCC[C@@H](N)C(=O)O,inactive
20,c1ccc(CN2CCC3(CCCc4ccccc43)CC2)cc1,11.2 µM (active)

row,SMILES,Potency
1,CC#CCOC(=O)c1c(C)nc2sc3c(c2c1N)CCC(O)C3 (stereo not given),inactive
2,N[C@@H](Cc1ccc(F)cc1)C(=O)O,inactive
3,Cc1ccc([N+](=O)[O-])cc1S(=O)(=O)N(C)C,inactive
4,COC1(C2=NCCN2)COc2ccccc2O1 (stereo not given),inactive
5,O=C(O)C1=CCCN(CCON=C(c2ccccc2)c2ccccc2)C1,inactive
6,Cc1cccc(C(=O)NCN2CCN(c3ccccc3C#N)CC2)c1,inactive
7,N[C@@H](Cc1c[nH]c2ccccc12)C(=O)O,inactive
8,CC(=O)O[C@H]1CC2(C)[C@@H](C[C@@H](O)[C@H]3[C@@]4(C)CC[C@@H](O)[C@@H](C)[C@@H]4CC[C@@]32C)C1=C(CCC=C(C)C)C(=O)O (stereo not given in full),inactive
9,O=C(O)C1CCNCC1,inactive
10,CC1=C(C(=O)O)N2C(=O)[C@@H](NC(=O)C(N)C3=CCC=CC3)[C@H]2SC1 (stereo not given in full),inactive
11,Cn1cc(C(F)(F)F)nc1-c1ccc(OCC(O)CNCCOc2ccc(O)c(C(N)=O)c2)cc1 (stereo not given),inactive
12,COc1ccccc1N1CCN(CCCNc2c(C)c(=O)n(C)c(=O)n2C)CC1,inactive
13,Oc1ccc(Cn2cc[nH]c2=S)cc1,inactive
14,Cc1cc2c(cc1Cl)N(C(=O)Nc1ccnc3ccccc13)CC2,inactive
15,O=S(=O)(c1cccc2c(Cl)cccc12)N1CCCNCC1,4.47 µM (active)
16,NS(=O)(=O)c1cccc2c1c([N+](=O)[O-])cc1nc(O)c(O)nc12,inactive
17,Nc1ncnc2c1ncn2C1CCCO1 (stereo not given),inactive
18,C=CCn1c(=O)c2c(nc(-c3ccc(S(=O)(=O)O)cc3)n2C)n(C)c1=O,inactive
19,CN(C)S(=O)(=O)c1ccc2c(c1)/C(=C/c1cc3c([nH]1)CCCC3)C(=O)N2,7.08 µM (active)
20,CC(=O)N[C@@H](Cc1c[nH]c2ccccc12)C(=O)OCc1cc(C(F)(F)F)cc(C(F)(F)F)c1,inactive
